From PubChem
This is a sample that favours compounds with a hit; in the whole collection about 1.1% have one here.
COUP-TFII inh = NR2F2 (human) inhibition, primary screen. P24468. HEK293T NGFI-A luciferase reporter, luminescence. inhibition, % at 8.6 µM. 370,000 compounds, 0.7% hits;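 active means inhibition above a per-plate cutoff, mean inhibition of test wells between control levels plus 3 SD, cut at about 38% in these data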;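 further: cells cotransfected with COUP-TFII expression vector driving the NGFI-A reporter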
LRH-1 inv ag = inverse agonists of human LRH-1 (NR5A2). O00482. HEK293T StAR-luciferase reporter, LRH-1 transfected, 24 h. inhibition, % at 3.6 µM. 360,000 compounds, 0.13% hits;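 active means inhibition above the mean inhibition of all tested compounds plus 3 SD, cut at about 73% in these data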
NCOA2 inhibitor = inhibits human steroid receptor coactivator 2 | 370,000 compounds, 0.17% hits | AID 651957 | HEK293 GAL4-SRC2 luciferase reporter, luminescence | inhibition, % at 9 µM;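 active means inhibition above the mean inhibition of all tested compounds plus 3 SD, set per campaign, cut at about 52% in these data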
NCOA1 inh = inhibits human SRC1 coactivator; Q15788; inhibition, % at 3.6 µM; HEK293 GAL4-SRC1 luciferase reporter, luminescence; 360,000 compounds, 0.12% hits;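 active means inhibition above the campaign mean plus 3 SD, with each screening campaign given its own cutoff, cut at about 60% in these data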
NCOA3 inh = human NCOA3 inhibition. AID 588352. Q9Y6Q9. HEK293 GAL4-SRC3 luciferase reporter, luminescence. 360,000 compounds, 0.17% hits. inhibition, % at 3.6 µM;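 active means inhibition above a per-campaign cutoff, the mean of all compounds plus 3 SD, cut at about 60% in these data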;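 further: higher means less SRC3-driven luciferase light from the GAL4 reporter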
GalR3 antag = antagonists of human GalR3; AID 651719; inhibition, % at 3 µM; O60755; HEK293 GalR3-CNG cAMP membrane potential fluorescence; galR3 body fused to GalR1 C-terminus; 360,000 compounds, 0.44% hits;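 active means inhibition above the screen-wide average plus 3 SD, cut at about 13% in these data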;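 further: forskolin and galanin both at EC90 stimulate the cells; cAMP rise reported by CNG channel membrane potential dye signal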
GalR3 conf = GalR3 (human) antagonism, confirmation; shares compounds with GalR3 antag; HEK293 GalR3 CNG cAMP biosensor, membrane potential fluorescence; galR3 fused to GalR1 carboxy tail; challenged with forskolin and galanin at EC90; inhibition, % at 3 µM; 1,600 compounds, 59% hits;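 active means inhibition above the primary screen's cutoff, the mean inhibition of all screened compounds plus 3 SD, cut at about 13% in these data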
HEK-CNG parental = acts as nonspecific agonist in parental HEK-CNG cells | shares compounds with GalR3 antag | HEK293-CNG parental cells, cAMP membrane potential fluorescence; normalised: DMSO wells 0%, forskolin wells 100% | activation, % at 3 µM | 1,600 compounds, 10% hits | AID 652268; in the data active means activation above about 1.3%
Gal4-VP16 ctr = inhibits VP16 reporter, flagging COUP-TFII antagonist hits; HEK293 Gal4-VP16 luciferase reporter, luminescence; inhibition, % at 8.5 µM; shares compounds with COUP-TFII inh; 2,500 compounds, 25% hits; in the data active means inhibition above about 13%
COUP-TFII conf = confirmation of human COUP-TFII (NR2F2) inhibitors; shares compounds with COUP-TFII inh; HEK293 NGFI-A luciferase reporter, luminescence; inhibition, % at 8.5 µM; 2,500 compounds, 45% hits; AID 687008;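 active means mean inhibition over three repeats above a set limit taken from the earlier primary screen, cut at about 38% in these data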
Of the large screens only hits and unclear results are named; the others gave an inactive call (follow-up assays come after a bar, where shown).

COc1ccc(NS(=O)(=O)c2ccc(N3CCCCC3)c(N)c2)cc1	COUP-TFII inh 56, GalR3 antag 82 | GalR3 conf 105 | HEK-CNG parental inactive | Gal4-VP16 ctr inactive | COUP-TFII conf 43
CCC(=O)Nc1ccc(NC(=O)c2c(C)nc3ccccn23)cc1	none
O=C1C=C(c2c(O)ccc3ccccc23)c2ccccc2C1=O	COUP-TFII inh 58, GalR3 antag 23 | GalR3 conf 82 | HEK-CNG parental inactive | Gal4-VP16 ctr 21 | COUP-TFII conf 43
CCCCNC(=O)CCc1c(C)nc2nc(-c3cc(OC)cc(OC)c3)nn2c1C	none
CCOc1ccc(CN2CCCC(N3CCN(c4ccc(OC)cc4)CC3)C2)cc1 (stereo not drawn)	none
CC(=O)Nc1cccc(NC(=O)/C=C/c2ccc(S(=O)(=O)N3CCOCC3)cc2)c1	none
CCO[C@H]1OC(C(=O)N2CCN(Cc3ccc4c(c3)OCO4)CC2)=C[C@@H](c2ccc(C(F)(F)F)cc2)[C@@H]1CCCO	none
C[C@H]1CN([C@@H](C)CO)C(=O)c2cccc(NS(=O)(=O)c3ccc(Cl)cc3)c2O[C@@H]1CN(C)CC1CCCCC1	none
Nc1cc(-c2ccc(Br)cc2)nn1Cc1ccccc1	COUP-TFII inh 37, GalR3 antag 61 | GalR3 conf 103 | HEK-CNG parental inactive | Gal4-VP16 ctr inactive | COUP-TFII conf inactive
COCCCn1cnc2oc3nc4ccccc4nc3c2c1=O	none
CN(C)CCCNS(=O)(=O)c1ccc(NC2CCCCCC2)c([N+](=O)[O-])c1	COUP-TFII inh 53, GalR3 antag 78 | GalR3 conf 100 | HEK-CNG parental 1.6 | Gal4-VP16 ctr inactive | COUP-TFII conf 39
Cn1c(=O)cc(OCCCC(=O)NCc2ccccn2)c2ccccc21	none
FC(F)(F)c1cnc(N2CCCN(C(=S)Nc3ccccc3)CC2)c(Cl)c1	COUP-TFII inh 39, GalR3 antag 40 | GalR3 conf 80 | HEK-CNG parental inactive | Gal4-VP16 ctr inactive | COUP-TFII conf inactive
CC1(C(=O)NCCc2c[nH]c3ccccc23)CCN1CC1CCCCC1 (stereo not drawn)	none
CC1CCC2C(=O)N(c3ccc(Cc4ccncc4)cc3)C(=O)C2C1 (stereo not drawn)	COUP-TFII inh 45, GalR3 antag 91 | GalR3 conf 109 | HEK-CNG parental inactive | Gal4-VP16 ctr inactive | COUP-TFII conf inactive
COc1cccc(CN(C)C(=O)c2cc(COc3ccc4ncccc4c3)on2)c1	COUP-TFII inh 73, GalR3 antag 88 | GalR3 conf 99 | HEK-CNG parental inactive | Gal4-VP16 ctr inactive | COUP-TFII conf 56
CC1CCN(c2ncnc3ccccc23)CC1	COUP-TFII inh 45, GalR3 antag 73 | GalR3 conf inactive | HEK-CNG parental inactive | Gal4-VP16 ctr inactive | COUP-TFII conf inactive
O=C(CNC(=O)Cc1ccccc1)NCC(=O)OCC(=O)c1ccc(Cl)cc1	none
O=C(NC(c1cccnc1)C(F)(F)F)c1cc(COc2ccc3c(c2)CCCC3)on1 (stereo not drawn)	COUP-TFII inh 42, GalR3 antag 15 | GalR3 conf inactive | HEK-CNG parental inactive | Gal4-VP16 ctr inactive | COUP-TFII conf inactive
O=S(=O)(c1ccc2c(c1)OCCO2)N1CCN(S(=O)(=O)c2c(F)cccc2F)CC1	none (no result: LRH-1 inv ag, NCOA2 inhibitor, NCOA1 inh, NCOA3 inh, GalR3 antag)
CC(C)NC(=O)N1CCCN(c2nc3ccc(Cl)cc3s2)CC1	COUP-TFII inh 41, GalR3 antag 20 | GalR3 conf inactive | HEK-CNG parental inactive | Gal4-VP16 ctr inactive | COUP-TFII conf inactive
CN(Cc1ccccc1)C1=CC(=[N+]2CCCC2)CC(C)(C)C1	COUP-TFII inh 72, NCOA3 inh 63, GalR3 antag 59 | GalR3 conf 65 | HEK-CNG parental 2.3 | Gal4-VP16 ctr 15 | COUP-TFII conf 64
Cc1sc2ncnc(NCC(O)c3ccccc3)c2c1C (stereo not drawn)	COUP-TFII inh 43, GalR3 antag 38 | GalR3 conf 25 | HEK-CNG parental inactive | Gal4-VP16 ctr inactive | COUP-TFII conf inactive
O=C(c1cc(COc2ccc3ncccc3c2)on1)N1CCCC1	COUP-TFII inh 46, GalR3 antag 101 | GalR3 conf 30 | HEK-CNG parental inactive | Gal4-VP16 ctr inactive | COUP-TFII conf inactive
O=C(CCNS(=O)(=O)c1ccc(Br)s1)NCc1ccc2c(c1)OCO2	none
Cc1cccc(NS(=O)(=O)c2cccc(C(=O)N3CCCC3)c2)c1	none
COc1cccc(C(C)(O)c2nc(-c3ccc(N(C)C)cc3)cs2)c1 (stereo not drawn)	COUP-TFII inh 55, GalR3 antag 96 | GalR3 conf 101 | HEK-CNG parental inactive | Gal4-VP16 ctr inactive | COUP-TFII conf inactive
CC[C@@H]1CCC[C@@H](O)[C@@H](C)C(=O)O[C@H](C)[C@@H](C)C/C=C(C)/C(OC)=C\C(=O)N(C)C([C@@H](C)CC)C(=O)N(C)[C@@H](C(C)C)C(=O)N(C)[C@@H](COC)C(=O)N2CCC[C@H]2C(=O)N(C)[C@@H](C(C)C)C(=O)N2CCC[C@H]2C(=O)O1 (stereo partly drawn)	COUP-TFII inh 83, LRH-1 inv ag 98, NCOA1 inh 78, NCOA3 inh 84, GalR3 antag 101 | GalR3 conf 115 | HEK-CNG parental inactive | Gal4-VP16 ctr 14 | COUP-TFII conf 82
COc1ccc(CCNc2ncnc3sc(C)cc23)cc1OC	COUP-TFII inh 79, GalR3 antag 86 | GalR3 conf 110 | HEK-CNG parental inactive | Gal4-VP16 ctr inactive | COUP-TFII conf 68
COc1ccc(CCN(C)C(=O)Cc2ccc(-c3ccccc3)cc2)cc1OC	COUP-TFII inh 48, GalR3 antag 35 | GalR3 conf 63 | HEK-CNG parental inactive | Gal4-VP16 ctr inactive | COUP-TFII conf inactive
COC(=O)C1CCCCN1C(=O)c1cc(COc2cccc3cnccc23)on1 (stereo not drawn)	COUP-TFII inh 61, GalR3 antag 106 | GalR3 conf 107 | HEK-CNG parental inactive | Gal4-VP16 ctr inactive | COUP-TFII conf 59
COc1ccccc1C(=O)Nc1ccncc1	none
CC(NC(=O)c1cc(COc2ccc3ncccc3c2)on1)c1ccc(F)cc1 (stereo not drawn)	COUP-TFII inh 69, GalR3 antag 29 | GalR3 conf 86 | HEK-CNG parental inactive | Gal4-VP16 ctr inactive | COUP-TFII conf 58
